Compounds without any hit were thinned out: in the full panel of roughly 79,000, 15% have a hit. A number with no mark means an inactive call. Activity calls are given as the source filed them. Cut-off read from the data, not from the text of the source: active = growth inhibition above about 70%; inactive = the rest.
test: NCI Yeast Anticancer Drug Screen. Data for the mlh1 rad18 strain (AID 175); conditions: S. cerevisiae mlh1 rad18 strain growth inhibition; at 50.0 µM; stronger effect = higher value
How it was run: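 Test agents were incubated with a yeast strain of defined genotype (DNA damage repair defect). Inhibition of growth was derived by comparison with vehicle-exposed cultures.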

**Q.** Which growth inhibition does the source give for `COc1ccc(OC)c2c(NCCNCCO)cc(NCCNCCO)nc12` here?
**A.** 7.5%

**Q.** With `CC(=O)NNC(=S)N/C=C(\C#N)c1nc2ccccc2s1` as the compound, how does the growth inhibition read?
**A.** 12.1%

**Q.** For `COc1ccc(Cc2cc3c(cc2OCCOC(C)=O)OCO3)cc1`, which growth inhibition is on record?
**A.** 23.4%

**Q.** Which growth inhibition does the source give for `NCCC(=O)NCCSSCCNC(=O)CCN` here?
**A.** 15.1%

**Q.** Which growth inhibition does the source give for `CCN1CCCC1CO` (stereo not given) here?
**A.** 6.65%

**Q.** Which growth inhibition does the source give for `Cc1cccc(/C=N/Nc2ccc([N+](=O)[O-])cc2[N+](=O)[O-])c1C` here?
**A.** 4%

**Q.** Which growth inhibition does the source give for `N#Cc1c(-c2ccco2)cc(-c2ccccc2)[nH]c1=O` here?
**A.** 25.6%

**Q.** For `COc1ccc(C(C)Nc2cc(OC)c(OC)c(OC)c2)cc1` (stereo not given), which growth inhibition is on record?
**A.** -15.1%

**Q.** For `CC1=NN(C(=O)c2ccccc2O)C(=O)/C1=C/c1ccc(O)cc1`, which growth inhibition is on record?
**A.** -27.6%

**Q.** For `[N-]=[N+]=NC12CC3C4CC5CC3C(C1)C(C5)C4C2`, which growth inhibition is on record?
**A.** -8.45%

**Q.** Which growth inhibition does the source give for `C[N+](C)(CCCn1ccnc1[N+](=O)[O-])CCCn1ccnc1[N+](=O)[O-]` here?
**A.** 4.8%

**Q.** With `O=C1C(=C(C(F)(F)Cl)C(F)(F)Cl)C2CCC1C2` (stereo not given) as the compound, how does the growth inhibition read?
**A.** 7.7%

**Q.** Which growth inhibition does the source give for `NC(=O)c1cc[n+](-c2ccc([N+](=O)[O-])cc2[N+](=O)[O-])cc1` here?
**A.** 56.5%

**Q.** Which growth inhibition does the source give for `O=C(/C=C(\Br)c1ccccc1)c1ccccc1` here?
**A.** 99.3% (active)

**Q.** For `Cn1cc(C(=O)C2CCCCC2)ccc1=O`, which growth inhibition is on record?
**A.** -19.3%

**Q.** For `N#CCC(=O)N1CCCC1`, which growth inhibition is on record?
**A.** -26.2%

**Q.** With `CC/C(C)=N/NS(C)(=O)=O` as the compound, how does the growth inhibition read?
**A.** -10.9%

**Q.** Which growth inhibition does the source give for `CCCCCCCCCCOc1ccc(OCCCCCCCCC)cc1` here?
**A.** -11.9%

**Q.** For `C=CCCCCCCCCC(=O)N1CCN(C)CC1`, which growth inhibition is on record?
**A.** 27.6%

**Q.** With `CC(Cc1cccc2ccccc12)(C(=O)O)C(=O)O` as the compound, how does the growth inhibition read?
**A.** 0.05%

**Q.** For `Cc1ccc([N+](=O)[O-])cc1NC(=O)NCCCl`, which growth inhibition is on record?
**A.** -9.05%

**Q.** Which growth inhibition does the source give for `C=C1CC[C@H]2C(=O)OC(c3ccoc3)C[C@]2(C)C/C=C\C=C/1C(=O)OC` (stereo not given in full) here?
**A.** -22.6%

**Q.** For `O=C(CCC(=O)Nc1cc(Cl)ccc1Cl)CC(=O)c1ccc([N+](=O)[O-])cc1`, which growth inhibition is on record?
**A.** 40.4%

**Q.** Which growth inhibition does the source give for `O=c1c2ccccc2c(=O)n2n1CC=CC2` here?
**A.** -1.9%

**Q.** Which growth inhibition does the source give for `CCCCN=C(C)CC(=O)CC(=O)c1ccccc1` here?
**A.** 33.9%

**Q.** Which growth inhibition does the source give for `CC(=N\N=C\c1ccccn1)/C(C)=N/N=C(C)/C(C)=N/N=C/c1ccccn1` here?
**A.** -23.1%

**Q.** For `CC(C)OP(=O)(c1ccccc1)c1ccc2c(c1)OCCOCCOCCOCCO2` (stereo not given), which growth inhibition is on record?
**A.** 24.7%

**Q.** Which growth inhibition does the source give for `O=[N+]([O-])c1cc2c(cc1Br)C1C(C3C2C2(Cl)C(Cl)=C(Cl)C3(Cl)C2(Cl)Cl)C2(Cl)C(Cl)=C(Cl)C1(Cl)C2(Cl)Cl` (stereo not given) here?
**A.** 8.1%

**Q.** Which growth inhibition does the source give for `CC1(C)OCC(C2OC3OC(C)(C)OC3/C2=N/NC(=O)c2cc3cc(OCc4ccccc4)ccc3[nH]2)O1` (stereo not given) here?
**A.** 86% (active)

**Q.** Which growth inhibition does the source give for `CC(C(=O)O)N(C)C(=O)OCc1ccccc1` (stereo not given) here?
**A.** -4.5%

**Q.** For `OCc1ccc(CO)cc1`, which growth inhibition is on record?
**A.** 7.2%

**Q.** Which growth inhibition does the source give for `Cc1ccc2c(c1)C(c1cccc3ccccc13)OC2=O` (stereo not given) here?
**A.** 29.4%

**Q.** Which growth inhibition does the source give for `Cc1cn(-c2c(C)c(C)c(-n3c(C)ccc3C)c(C)c2C)cc1C` here?
**A.** 0%

**Q.** For `CC12CC(=O)NC(=O)N1CCS2` (stereo not given), which growth inhibition is on record?
**A.** -6.15%

**Q.** With `CCOC(=O)Cc1cccnc1` as the compound, how does the growth inhibition read?
**A.** -3.4%

**Q.** For `O=C(O)c1ccc([C@@H]2C(=O)N(O)[C@@H]3C=CC[C@@H]32)cc1`, which growth inhibition is on record?
**A.** 8.25%

**Q.** With `NC1=NCC(c2ccccn2)C1c1ccc(F)cc1` (stereo not given) as the compound, how does the growth inhibition read?
**A.** -14%

**Q.** For `COc1ccc(N2C(=O)CC(c3cc(OC)c(OC)c(OC)c3)CC2=O)cc1`, which growth inhibition is on record?
**A.** -2.75%

**Q.** Which growth inhibition does the source give for `COC(=O)c1ccc(S(=O)(=O)O)cc1[N+](=O)[O-]` here?
**A.** 24.4%

**Q.** Which growth inhibition does the source give for `NS(=O)(=O)c1ccc(N2C(=O)C(=O)N(c3ccccc3)C2=S)cc1` here?
**A.** -20.5%

From PubChem BioAssay (NCI)
